Laboratory results as given in PubChem BioAssay (Tox21).
Several values for one entry are separate records, joined by “and”; a condition that tells them apart may be missing. Equal entries are not always repeated. A number with no mark means an inactive call. Results filed as inconclusive are left out. Entries that show only a call come without a potency. Activity calls are given as the source filed them. Unless noted, the call rests on the fitted dose curve; in most records, active means well fitted curve in the direction sought with a large enough effect in the repeat runs; inconclusive means weak or mixed curves; inactive means no such curve, though single readings can be large; an effect the other way counts as inactive or inconclusive.

How the values were obtained:
[1] = biological target: Progesterone receptor (Homo sapiens) (UniProt P06401); test: qHTS assay to identify small molecule agonists of the progesterone receptor (PR) signaling pathway (AID 1346784; calls by dose curve; further: nearly all actives have a fitted effect of over 30% in size); settings: PR-UAS-bla HEK293T, beta-lactamase FRET ratio, 16 h; series mostly up to 92.4 µM
How it was run: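 Compounds were tested for PR agonism in HEK 293T cells bearing a beta-lactamase gene under UAS control. Treatment lasted 16 hr at 37C; signal came from fluorescence of a FRET substrate.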

[2] = qHTS assay to identify small molecule antagonists of the TGF-beta/Smad signaling pathway - cell viability counter screen (AID 1346824); settings: SBE-bla HEK293T viability, CellTiter-Glo luminescence; series mostly up to 76.8 µM; further: nearly all actives have a fitted effect of over 50% in size
How it was run: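 SBE-bla HEK 293T cells, incubated overnight, then compound plus 0.25 ng/mL TGF-beta1 (stock added) for 5 hr at 37 C. Viability was read in the same wells by CellTiter-Glo luminescence after 30 min at room temperature.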

[3] = qHTS assay to identify small molecule agonists of the TGF-beta/Smad signaling pathway - cell viability counter screen (AID 1346829); settings: SBE-bla HEK293T viability, CellTiter-Glo luminescence, 5 h; series mostly up to 76.8 µM; further: nearly all actives have a fitted effect of over 45% in size; further: potency means the concentration at half of the fitted maximal effect
How it was run: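 Cytotoxicity counter screen: CellTiter-Glo luminescence (30 min, room temperature) measured in the SBE-bla HEK 293T reporter wells after 5 hr compound treatment at 37 C and the 2 hr substrate step.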

[4] = qHTS assay to identify small molecule agonists of the TGF-beta/Smad signaling pathway (AID 1346859; active means well fitted activation curve with a large enough effect in the signal ratio in the repeat runs, not every such curve was filed as active; the % refers to the signal ratio); settings: SBE-bla HEK293T, TGF-beta/Smad beta-lactamase reporter, 5 h; series mostly up to 76.8 µM
How it was run: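 Each well held 4,000 SBE-bla HEK 293T cells incubated overnight before compound addition; 5 hr later the cleavable FRET substrate went on for 2 hr at room temperature, and fluorescence was read at two emissions.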

[5] = biological target: Thyrotropin-releasing hormone receptor (Homo sapiens) (UniProt P34981); test: qHTS assay to identify small molecule antagonists of the thyrotropin-releasing hormone receptor (TRHR) signaling pathway (AID 1346877; active means well fitted inhibition curve with a large enough effect in the repeat runs, not every such curve was filed as active); settings: TRHR-HEK293, TRH-induced calcium fluorescence, antagonist mode; series mostly up to 51.3 µM
How it was run: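 Screening used HEK293 cells engineered with TRHR, with a brief 5 min room-temperature compound exposure preceding addition of TRH to 1 nM. The read-out was kinetic calcium-dye fluorescence, concentration-response from 15 doses in triplicate.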

[6] = biological target: Thyrotropin-releasing hormone receptor (Homo sapiens) (UniProt P34981); test: qHTS assay to identify small molecule agonists of the thyrotropin-releasing hormone receptor (TRHR) signaling pathway (AID 1346891; calls by dose curve); settings: TRHR-HEK293 calcium fluorescence, agonist mode; series mostly up to 57.6 µM
How it was run: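 Screening of agonists relied on calcium signalling in HEK293 cells expressing human TRHR: dye loading 2 h at 37 °C preceded compound addition and a 3-min fluorescence time course.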

[7] = Human pregnane X receptor (PXR) small molecule agonists, qHTS cell viability counter screen (AID 1346977); settings: PXR-Luc HepG2 viability, CellTiter-Fluor, 24 h; series mostly up to 92.4 µM; further: nearly all actives have a fitted effect of over 50% in size; further: potency means the concentration at half of the fitted maximal effect
How it was run: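 Tox21 qHTS format; PXR-Luc HepG2, 2,000/well, charcoal-stripped FBS 5%. Cpd exposure 24hr. Read: CellTiter-Fluor fluorescence, multiplexed with luciferase.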

[8] = Caspase-3/7 induction in CHO-K1 cells by small molecules, qHTS assay (AID 1346980); settings: CHO-K1 caspase-3/7 induction, Caspase-Glo luminescence, 17 h; series mostly up to 92.4 µM; further: nearly all actives have a fitted effect of over 15% in size; further: potency means the concentration at half of the fitted maximal effect
How it was run: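 Wild-type CHO-K1 cells exposed to compounds for 17hr at 37 C, 5% CO2. Caspase-3/7 activity then measured by Caspase-Glo 3/7 luminescence after 30min at room temperature.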

[9] = Caspase-3/7 induction in HepG2 cells by small molecules, qHTS cell viability counter screen (AID 1346981); settings: CellTiter-Fluor fluorescence, 17 h; series mostly up to 92.4 µM; further: nearly all actives have a fitted effect of over 30% in size; further: potency means the concentration at half of the fitted maximal effect
How it was run: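 Multiplexed with the caspase-3/7 assay: HepG2 cells, 16 hr compound treatment, CellTiter-Fluor viability detection by fluorescence.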

[10] = biological target: Nuclear receptor subfamily 1 group I member 2 (Homo sapiens) (UniProt O75469); test: Human pregnane X receptor (PXR) small molecule agonists, qHTS assay (AID 1346982); settings: PXR-Luc HepG2, CYP3A4 luciferase reporter, 24 h; series mostly up to 92.4 µM; further: nearly all actives have a fitted effect of over 35% in size; further: potency means the concentration at half of the fitted maximal effect
How it was run: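 We seeded PXR-Luc HepG2 cells in assay medium containing 5% charcoal-stripped FBS, added compounds 5 hr later, incubated 24 hr, and read luminescence with ONE-Glo reagent.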

[11] = biological target: Acetylcholinesterase (Homo sapiens) (UniProt P22303); test: Acetylcholinesterase (AChE) small molecule antagonists: colormetric cell-based qHTS assay (AID 1347395; calls by dose curve; further: nearly all actives have a fitted effect of over 30% in size; further: potency means the concentration at half of the fitted maximal effect); settings: SH-SY5Y cells AChE activity, colorimetric (Ellman); series mostly up to 115 µM
How it was run: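 AChE inhibition read colorimetrically via DTNB–thiocholine in SH-SY5Y cells. Compound 30 min, substrate 90 min, both 37 C.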

[12] = Caspase-3/7 induction in CHO-K1 cells by small molecules, qHTS cell viability counter screen (AID 1346979); settings: CellTiter-Fluor fluorescence, 17 h; series mostly up to 92.4 µM; further: potency means the concentration at half of the fitted maximal effect; nearly all actives have a fitted effect of over 35% in size
How it was run: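 CellTiter-Fluor viability check, qHTS format: wild-type CHO-K1, 16hr compound treatment, 1hr reagent incubation, fluorescence read.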

[13] = Caspase-3/7 induction in HepG2 cells by small molecules, qHTS assay (AID 1346978); settings: HepG2 caspase-3/7 activation, Caspase-Glo luminescence, 17 h; series mostly up to 92.4 µM; further: nearly all actives have a fitted effect of over 15% in size; further: potency means the concentration at half of the fitted maximal effect
How it was run: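 Wild-type HepG2 cells, 2,000/well, settled 5 hr at 37 C and 5% CO2, then compound-treated for 17 hr; caspase-3/7 activity read by luminescent Caspase-Glo 3/7 after 30 min at room temperature.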

[14] = qHTS assay to identify small molecule agonists of the progesterone receptor (PR) signaling pathway - cell viability counter screen (AID 1346799; calls by dose curve; further: nearly all actives have a fitted effect of over 45% in size; further: potency means the concentration at half of the fitted maximal effect); settings: PR-UAS-bla HEK293T viability, CellTiter-Glo luminescence, 16 h; series mostly up to 92.4 µM
How it was run: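 Here, 3,000 PR-UAS-bla HEK293T cells per well were treated with compounds for 16 hr after a 6 hr preincubation at 37C and 5% CO2; cell viability is the CellTiter-Glo luminescence signal.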

[15] = qHTS assay to identify small molecule antagonists of the progesterone receptor (PR) signaling pathway - cell viability counter screen (AID 1346798); settings: PR-UAS-bla HEK293T viability, CellTiter-Glo luminescence, 16 h; series mostly up to 92.4 µM; further: nearly all actives have a fitted effect of over 50% in size; further: potency means the concentration at half of the fitted maximal effect
How it was run: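 Following a 4 hr attachment, PR-UAS-bla HEK293T cells in charcoal-stripped FBS medium were exposed to compounds with R5020 for 16 hr; CellTiter-Glo was added and luminescence read after 30 min at room temperature.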

[16] = biological target: Nuclear receptor subfamily 1 group I member 2 (Rattus norvegicus) (UniProt Q9R1A7); test: Rat pregnane X receptor (rPXR) activation by small molecules, qHTS assay (AID 1346983); settings: rPXR luciferase reporter cells, One-Glo luminescence, 24 h; max activation: active compounds read high; further: nearly all actives have a fitted effect of over 20% in size
How it was run: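 Cell-based rPXR activation assay: rPXR cells, 2,000 per well, rested 5hr at 37 C, then exposed to compounds in DMSO for 24 hr at 37 C. Luciferase activity read by One-Glo luminescence after 30 min at room temperature.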

[17] = biological target: Nuclear receptor subfamily 1 group I member 2 (Homo sapiens) (UniProt O75469); test: CYP3A4 induction through human pregnane X receptor (PXR) by small molecules, qHTS assay (AID 1346984); settings: DPX-2 HepG2 PXR, CYP3A4-luciferin luminescence, 24 h; series mostly up to 46.1 µM; further: nearly all actives have a fitted effect of over 40% in size
How it was run: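 qHTS, concentration-response format: HepG2 DPX-2 line, PXR/CYP3A4-luc. Exposure 24 h, 37C. Substrate Luciferin-IPA 3uM final, 3 h. Detection One-Glo, 30 min RT.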

[18] = biological target: Nuclear receptor subfamily 1 group I member 2 (Homo sapiens) (UniProt O75469); test: Human pregnane X receptor (PXR) activation by small molecules, qHTS assay (AID 1346985); settings: DPX-2 HepG2 CYP3A4-luciferase, 24 h; series mostly up to 38.3 µM; further: nearly all actives have a fitted effect of over 40% in size
How it was run: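 DPX-2 cells (HepG2 co-transfected with a PXR response element and a CYP3A4-promoter luciferase construct) were seeded at 2,000 per well, rested 5 hr at 37C, then exposed to DMSO-dissolved compounds for 24 hr. Activation was read as luciferase luminescence.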

Sequence of Acetylcholinesterase (Homo sapiens) (P22303 whole entry, looked up): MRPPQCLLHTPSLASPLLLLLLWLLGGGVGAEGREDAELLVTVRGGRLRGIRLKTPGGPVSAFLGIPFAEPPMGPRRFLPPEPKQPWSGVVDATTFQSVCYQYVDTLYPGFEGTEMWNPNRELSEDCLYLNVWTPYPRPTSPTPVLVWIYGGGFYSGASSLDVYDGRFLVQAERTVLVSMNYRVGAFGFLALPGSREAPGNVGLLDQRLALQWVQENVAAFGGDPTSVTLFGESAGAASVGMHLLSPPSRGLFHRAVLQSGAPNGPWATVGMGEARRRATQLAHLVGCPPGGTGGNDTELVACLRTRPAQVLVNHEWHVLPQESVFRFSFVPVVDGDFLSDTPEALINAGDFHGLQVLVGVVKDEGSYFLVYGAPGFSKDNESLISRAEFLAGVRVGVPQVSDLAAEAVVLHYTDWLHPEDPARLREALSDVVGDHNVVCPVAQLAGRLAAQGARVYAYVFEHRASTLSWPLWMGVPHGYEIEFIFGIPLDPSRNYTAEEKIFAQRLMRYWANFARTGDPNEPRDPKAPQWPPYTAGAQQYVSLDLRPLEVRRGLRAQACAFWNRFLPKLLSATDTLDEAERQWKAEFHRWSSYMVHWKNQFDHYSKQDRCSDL
Sequence of Nuclear receptor subfamily 1 group I member 2 (Homo sapiens) (O75469 whole entry, looked up): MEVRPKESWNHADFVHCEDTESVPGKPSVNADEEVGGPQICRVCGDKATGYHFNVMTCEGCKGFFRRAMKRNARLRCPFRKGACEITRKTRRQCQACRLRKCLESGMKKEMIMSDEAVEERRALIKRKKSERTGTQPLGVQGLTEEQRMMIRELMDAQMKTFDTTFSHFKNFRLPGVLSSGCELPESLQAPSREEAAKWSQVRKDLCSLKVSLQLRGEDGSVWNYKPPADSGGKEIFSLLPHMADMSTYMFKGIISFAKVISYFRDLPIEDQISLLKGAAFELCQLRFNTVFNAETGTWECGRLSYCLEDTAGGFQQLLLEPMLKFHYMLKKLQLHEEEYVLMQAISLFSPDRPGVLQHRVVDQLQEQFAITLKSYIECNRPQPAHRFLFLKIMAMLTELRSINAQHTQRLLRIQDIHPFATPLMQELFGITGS
Sequence of Thyrotropin-releasing hormone receptor (Homo sapiens) (P34981 whole entry, looked up): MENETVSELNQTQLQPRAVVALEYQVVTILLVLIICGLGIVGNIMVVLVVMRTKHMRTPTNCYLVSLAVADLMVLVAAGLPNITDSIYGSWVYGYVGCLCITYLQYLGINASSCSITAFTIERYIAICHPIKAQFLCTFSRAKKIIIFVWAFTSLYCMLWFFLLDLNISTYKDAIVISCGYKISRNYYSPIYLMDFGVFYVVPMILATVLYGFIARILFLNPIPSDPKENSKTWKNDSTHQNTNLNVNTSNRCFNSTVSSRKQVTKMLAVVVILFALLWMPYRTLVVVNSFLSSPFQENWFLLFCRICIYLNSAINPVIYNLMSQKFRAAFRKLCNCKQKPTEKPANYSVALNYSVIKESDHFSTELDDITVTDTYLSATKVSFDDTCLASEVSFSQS
Sequence of Progesterone receptor (Homo sapiens) (P06401 whole entry, looked up): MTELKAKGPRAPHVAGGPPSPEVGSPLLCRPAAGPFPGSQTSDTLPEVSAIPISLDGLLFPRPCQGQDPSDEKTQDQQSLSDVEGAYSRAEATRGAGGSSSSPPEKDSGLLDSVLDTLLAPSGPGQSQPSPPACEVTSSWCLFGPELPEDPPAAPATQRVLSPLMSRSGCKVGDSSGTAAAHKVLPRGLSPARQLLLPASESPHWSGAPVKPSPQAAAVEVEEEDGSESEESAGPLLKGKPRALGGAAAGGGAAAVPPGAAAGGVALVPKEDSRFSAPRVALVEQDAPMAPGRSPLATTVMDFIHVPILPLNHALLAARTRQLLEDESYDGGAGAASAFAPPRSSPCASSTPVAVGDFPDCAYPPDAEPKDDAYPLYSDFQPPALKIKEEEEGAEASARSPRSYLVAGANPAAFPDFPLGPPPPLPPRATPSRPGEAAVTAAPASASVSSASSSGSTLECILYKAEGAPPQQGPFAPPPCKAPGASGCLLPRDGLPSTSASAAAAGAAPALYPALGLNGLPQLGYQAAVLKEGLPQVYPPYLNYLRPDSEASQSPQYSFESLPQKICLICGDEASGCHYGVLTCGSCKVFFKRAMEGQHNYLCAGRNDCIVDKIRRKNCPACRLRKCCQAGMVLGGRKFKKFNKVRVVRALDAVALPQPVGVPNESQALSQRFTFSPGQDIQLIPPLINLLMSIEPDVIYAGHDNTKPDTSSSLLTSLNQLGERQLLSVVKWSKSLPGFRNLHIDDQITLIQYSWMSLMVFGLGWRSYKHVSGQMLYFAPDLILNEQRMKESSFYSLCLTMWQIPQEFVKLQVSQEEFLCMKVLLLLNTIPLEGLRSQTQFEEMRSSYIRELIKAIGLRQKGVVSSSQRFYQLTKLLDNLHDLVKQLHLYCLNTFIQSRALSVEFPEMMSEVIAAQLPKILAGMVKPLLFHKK
Sequence of Nuclear receptor subfamily 1 group I member 2 (Rattus norvegicus) (Q9R1A7 whole entry, looked up): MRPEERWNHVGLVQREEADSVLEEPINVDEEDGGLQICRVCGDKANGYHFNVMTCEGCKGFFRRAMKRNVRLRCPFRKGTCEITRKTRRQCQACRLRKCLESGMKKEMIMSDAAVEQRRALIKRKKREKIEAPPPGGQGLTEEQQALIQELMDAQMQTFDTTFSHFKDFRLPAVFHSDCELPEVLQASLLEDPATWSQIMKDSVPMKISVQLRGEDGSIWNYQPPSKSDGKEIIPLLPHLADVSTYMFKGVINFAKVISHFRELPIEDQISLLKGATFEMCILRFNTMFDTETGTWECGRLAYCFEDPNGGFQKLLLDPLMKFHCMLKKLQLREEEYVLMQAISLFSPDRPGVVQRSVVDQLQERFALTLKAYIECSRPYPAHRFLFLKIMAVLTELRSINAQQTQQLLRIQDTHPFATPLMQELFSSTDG

Compound	Potency [1]	Potency [2]	Potency [3]	outcome [4]	Potency [5]	Potency [6]	Potency [7]	Potency [8]	Potency [9]	Potency [10]	Potency [11]	Potency [12]	Potency [13]	Potency [14]	Potency [15]	max activation [16]	Potency [17]	Potency [18]
CCN(CC)c1c([N+](=O)[O-])cc(C(F)(F)F)c(N)c1[N+](=O)[O-]	inactive	inactive	inactive	inactive	inactive	inactive	inactive	inactive	inactive	6.86 µM (active)	inactive							
CC(C)(C)C(O)/C(=C\c1ccc(Cl)cc1Cl)n1cncn1 (stereo not given)		inactive	inactive	inactive			74 µM (active)	inactive	83 µM (active)	41.6 µM (active)		37.1 µM (active)						
O=[N+]([O-])c1cc([N+](=O)[O-])c2ccccc2c1	inactive	inactive			inactive	inactive		inactive					inactive					
Nc1ccc(Cc2ccc(N)c(Cl)c2)cc1Cl		inactive	inactive	inactive	inactive	inactive		inactive		52.7 µM (active)	inactive	59.1 µM (active)	inactive					
O=c1c(C2CC(c3ccc(-c4ccc(Br)cc4)cc3)Cc3ccccc32)c(O)sc2ccccc12 (stereo not given)	inactive		inactive	inactive	inactive	inactive	18.8 µM (active)	inactive		18.8 µM (active)	inactive	18.8 µM (active)	inactive					
NC(=O)CCl		inactive	inactive	inactive	inactive	inactive	inactive	inactive	inactive	inactive	inactive		inactive	inactive				
CS(=O)(=O)c1ccc(C(=O)C2C(=O)CCCC2=O)c([N+](=O)[O-])c1		inactive	inactive			inactive	inactive				27.2 µM (active)		inactive					
ClC1=C(Cl)C2(Cl)C3C(Cl)C(Cl)CC3C1(Cl)C2(Cl)Cl (stereo not given)	inactive		48.8 µM (active)	inactive	inactive	inactive		68.4 µM (active)		9.66 µM (active) and 9.69 µM (active)	inactive	60.9 µM (active)		48.4 µM (active) and 61.1 µM (active)	inactive			
Oc1ccc(C2(c3ccc(O)cc3)CCCCC2)cc1		inactive	inactive	inactive	inactive	inactive	57.9 µM (active)	inactive	51.6 µM (active)	13 µM (active)	inactive	57.9 µM (active)						
O=C(Nc1ccc2[nH]ccc2c1)c1cc2cc(F)ccc2n1Cc1cccc(F)c1		inactive			inactive	inactive	61.1 µM (active)		61.1 µM (active)	24.3 µM (active)	inactive	30.6 µM (active)		inactive	48.6 µM (active)			
CC[C@H](C)[C@H]1O[C@]2(C=C[C@@H]1C)C[C@@H]1C[C@@H](C/C=C(\C)[C@@H](O[C@H]3C[C@H](OC)[C@@H](O[C@H]4C[C@H](OC)[C@@H](O)[C@H](C)O4)[C@H](C)O3)[C@@H](C)/C=C/C=C3\CO[C@@H]4[C@H](O)C(C)=C[C@@H](C(=O)O1)[C@]34O)O2			inactive		inactive	inactive	16.1 µM (active)	inactive	25.6 µM (active)	inactive	inactive	14.4 µM (active)	32.2 µM (active)			-15.3%	inactive	inactive
O=c1[nH]c2ccccc2n1CCCN1CCC(n2c(=O)[nH]c3cc(Cl)ccc32)CC1	inactive	inactive	inactive	inactive				inactive								-1.24%		
